Source: PubChem BioAssay (several laboratories)
SKN-1 block = suppressors of acrylamide-induced Pgst-4::GFP reporter in worms, primary screen, SKN-1 inhibitor project, whole organism, uHTS, GFP/RFP fluorescence ratio, strain VP596; inhibition, % at 21.8 µM; C. elegans VP596 Pgst-4::GFP/RFP ratio, 24 h; actives 0.49% (n = 360,000); AID 624304, 2012;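 active = interference check ratio from 0.5 to 1.5 plus GFP to RFP signal ratio inhibition reaching or exceeding a fixed threshold, cut at about 30% in these data, passing the limit was not always enough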
ATG4B inh = ATG4B protease inhibitors, primary screen, biochemical, fluorescence, uHTS. inhibition, % at 8.33 µM. AID 504462, 2011. actives 0.51% (n = 340,000). ATG4B cleavage of LC3-PLA2, NBD-HPC fluorescence, 1 h; in the data active = inhibition above about 40%
Target sequence (Q9Y4P1 whole entry, looked up): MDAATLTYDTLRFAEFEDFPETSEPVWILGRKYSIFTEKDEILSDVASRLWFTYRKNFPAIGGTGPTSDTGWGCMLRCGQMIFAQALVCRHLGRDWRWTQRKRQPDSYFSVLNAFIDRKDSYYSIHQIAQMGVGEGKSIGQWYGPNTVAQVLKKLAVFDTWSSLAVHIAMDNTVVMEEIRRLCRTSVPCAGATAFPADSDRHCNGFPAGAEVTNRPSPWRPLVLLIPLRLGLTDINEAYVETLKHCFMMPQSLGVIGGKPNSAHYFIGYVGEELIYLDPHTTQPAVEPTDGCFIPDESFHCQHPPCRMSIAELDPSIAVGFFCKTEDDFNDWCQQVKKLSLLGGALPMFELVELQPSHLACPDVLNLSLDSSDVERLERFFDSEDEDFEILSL
CHRM1 agonist = human M1 muscarinic receptor agonists, primary screen, Fluo-8 calcium fluorescence, CHO-K1 cells, HTS; Muscarinic acetylcholine receptor M1 (Homo sapiens), P11229; CHO-K1 hM1, agonist mode; 0% DMSO, 100% acetylcholine EC100; activation, % at 3 µM; actives 0.33% (n = 360,000);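 active = activation above the run's mean compound activation plus 3 SD, cut at about 16% in these data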;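 note: peak over basal fluorescence ratio within a 140 s kinetic read after compound addition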
CHRM1 antagonist = human M1 muscarinic receptor antagonists, primary screen, CHO-K1 cells, Fluo-8 calcium fluorescence, 1536-well; CHO-K1 hM1, ACh EC80 antagonist; actives 1.3% (n = 360,000); AID 588852, 2011; Muscarinic acetylcholine receptor M1 (Homo sapiens), P11229; inhibition, % at 3 µM;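 active = percent inhibition above its own plate's cutoff, namely the mean of that plate's compound wells plus 3 SD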;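 note: peak over basal fluorescence ratio during 140 s after agonist addition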
Myeloid diff MLP = induction of myeloid progenitor differentiation, primary screen, cell-based, flow cytometry, MLPCN library. ER-HoxA9 myeloid progenitors, lysozyme-GFP differentiation. calls only at 10 µM. actives 1% (n = 360,000). AID 624256, 2012;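 active = normalized GFP-positive differentiation at or above the plate's own cutoff, the solvent-only control mean plus 3 SD; inconclusive = no clear call, values can overlap the other calls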;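 note: cells exposed to compound for four days before flow analysis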
CHRM1 PAM = human M1 muscarinic receptor positive allosteric modulators, primary screen, CHO-K1 cells, Fluo-8 calcium fluorescence, 1536-well; Muscarinic acetylcholine receptor M1 (Homo sapiens), P11229; CHO-K1 hM1, ACh EC20; 0% = ACh EC20, 100% = maximal ACh; AID 588819, 2011; activation, % at 3 µM; actives 0.088% (n = 360,000); in the data active = activation above about 19%, passing the limit was not always enough
ATG4B confirm = ATG4B protease inhibitors, retest, confirmation, biochemical, fluorescence, single concentration. shares compounds with ATG4B inh. ATG4B protease fluorescent substrate cleavage assay. inhibition, % at 8.33 µM. actives 92% (n = 320). AID 504757, 2011; in the data active = inhibition above about 39%
PLA2 counter = PLA2 enzyme inhibition, counter-screen for ATG4B inhibitor project, biochemical, single concentration, uHTS hits | shares compounds with ATG4B inh | purified PLA2, NBD-C6-HPC fluorescence, 45 min | inhibition, % at 8.33 µM | actives 66% (n = 1,600) | AID 588402, 2011; in the data active = inhibition above about 50%
Target sequence (P04054 whole entry, looked up): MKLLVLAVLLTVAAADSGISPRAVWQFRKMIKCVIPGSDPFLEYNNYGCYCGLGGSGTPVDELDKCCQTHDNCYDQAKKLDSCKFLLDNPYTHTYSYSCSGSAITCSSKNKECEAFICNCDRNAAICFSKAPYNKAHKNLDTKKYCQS
Hits are given with their value; n = inactive; u = inconclusive; x = no result shown; + = active, no number. Compounds with a hit are over-represented: about 3.5% of the library has one in this group of screens.

SMILES	SKN-1 block	ATG4B inh	CHRM1 agonist	CHRM1 antagonist	Myeloid diff MLP	CHRM1 PAM	PLA2 counter	others
CC(C)c1ccc(NC2CCCN(C(=O)c3ccoc3)C2)cc1 (centres undefined)	n	56	n	n	n	n	60
COc1ccc(C2OC(CCc3ccccc3)CC3=C2C(=O)OC(C)(C)O3)cc1 (centres undefined)	n	x	n	n	n	n	x
COc1cc(N(Cc2ccccc2)Cc2ccccc2)c2ncn(C(C)C)c2c1	n	n	n	n	n	n	x
Cc1ccccc1N1CCN(C2CCCN(C(=O)CCC(=O)N(C)C)C2)CC1 (centres undefined)	n	n	n	n	n	n	x
O=C1NC(=O)/C(=C/c2ccccc2Oc2ccc(Cl)cc2)S1	n	48	n	n	x	n	n	ATG4B confirm=59
Cc1cccc(C)c1-n1cccc1/C=C1\SC(=S)N(c2cccc(C(=O)O)c2)C1=O	n	91	n	n	n	n	85
COc1ccc(C(=O)NNC(=O)c2ccccn2)cc1	n	n	n	n	n	n	x
COc1ccc(C2OC(=O)c3ccccc3S2)cc1 (centres undefined)	n	54	n	n	n	n	54
CCC(=O)n1nc(NCc2ccccc2OC)nc1NCc1ccccc1OC	n	41	n	n	n	n	n
COc1ccc(OC)c(NC(=O)c2nnn(Cc3ccccc3C)c2N)c1	n	60	n	n	n	n	64
C=CCn1c(SCc2nc3scc(-c4ccccc4)c3c(=O)[nH]2)nnc1-c1ccccc1F	n	46	n	n	n	n	n	ATG4B confirm=62
Cc1ccc(SCCNC(=O)/C=C/c2ccccc2Cl)cc1	n	56	n	n	n	n	66
COc1ccc(-c2csc(N(CCCN(C)C)C(=O)c3ccccc3C)n2)cc1	n	n	n	n	n	n	x
COc1cc([N+](=O)[O-])cc(/C=C2/SC(=S)N(Cc3ccccc3)C2=O)c1O	52	49	38	51	x	n	75
Cc1nc2nc(SCC(=O)NCCN3CCOCC3)nn2c(C)c1Cc1ccccc1	n	n	n	n	n	n	x
COc1ccc(CNCc2c(C(=O)N(C)C)nc3ccc(Cl)cn23)c(OC)c1	n	n	n	n	n	n	x
Cc1cc(C)n2nc(SCc3c(F)cccc3Cl)nc2n1	n	n	n	n	n	n	x
S=c1[nH]nc(CSCc2ccccc2Cl)n1C1CCCCC1	n	55	n	n	n	n	63
CN(C)c1cccc(C(=O)n2cc(C(=O)c3cc(F)ccc3O)cn2)c1	n	51	n	n	n	n	n	ATG4B confirm=50
CCn1c(N2CCN(S(=O)(=O)c3ccc(Cl)cc3)CC2)nc2ccccc21	n	60	n	n	n	n	67
CCN(CC(=O)N1CCC(C(N)=O)CC1)S(=O)(=O)c1cc(Cl)ccc1Cl	n	n	n	n	n	n	x
COc1ccc(C)cc1S(=O)(=O)N(CC(=O)Nc1cc([N+](=O)[O-])ccc1C)c1ccc(C)c(C)c1	n	77	n	n	u	n	87
O=C(NCc1ccc2c(c1)OCO2)OCc1ccccc1	n	x	x	x	n	x	x
O=C(c1ccco1)N1CCN(c2ccc(Cl)cc2)CC1	n	n	n	n	n	n	x
S=c1[nH]cnc2sc(-c3ccccc3)cc12	n	n	n	n	n	n	x
SMILES	SKN-1 block	ATG4B inh	CHRM1 agonist	CHRM1 antagonist	Myeloid diff MLP	CHRM1 PAM	PLA2 counter	others
O=C(COC(=O)c1nc(Cl)ccc1Cl)NCc1cccs1	n	n	n	n	n	n	x
Nc1nn(-c2ccccc2)c(N)c1N=Nc1ccccc1	n	45	n	n	u	n	n	ATG4B confirm=64
C/C(=N\NC(=O)c1cccc(N/N=C(\C)c2cc(O)ccc2O)c1)c1cc(O)ccc1O	n	46	n	n	n	n	78
C/C(=C/CCC(C)[C@H]1CC[C@@]2(C)C3=C(CC[C@]12C)[C@@]1(C)CCC(=O)C(C)(C)[C@@H]1CC3)C(=O)O (some centres undefined)	n	46	n	n	n	n	n	ATG4B confirm=79
O=C(CCc1ccccc1)NC1(Cc2ccccc2)CCN(CCc2cccs2)C1=O (centres undefined)	n	n	n	n	n	n	x
Cc1cc(Br)ccc1NC(=O)CNC(=O)CSc1nccn1C	n	n	n	n	n	n	x
O=C(Nc1ccccc1N1CCN(c2ccccc2)CC1)c1ccccc1	n	44	n	n	n	n	n	ATG4B confirm=62
CN1CCN(Cc2nnc(-c3ccccc3)o2)CC1	n	n	n	n	n	n	x
O=c1oc(-c2ccccc2)nc2sc3c(c12)CCC3	n	55.6	n	n	n	n	n	ATG4B confirm=72.3
O=C(O)C(c1ccccc1)C1CCCCC1O (centres undefined)	n	n	n	n	n	n	x
O=C(O)c1cc(N2C(=O)CCC2=O)ccc1Cl	n	n	n	n	n	n	x
Cc1nn(Cc2c(F)c(F)c(F)c(F)c2F)c(C)c1NC(=O)c1ccc(COc2cc(Cl)ccc2Cl)cc1	n	61.6	n	n	n	n	n	ATG4B confirm=44.0
CCOc1ccc2nc(SCC(=O)NC3CCCc4ccccc43)sc2c1 (centres undefined)	n	50.2	n	n	n	n	n
COc1ccc(NS(=O)(=O)c2ccc(C)c(NC(=O)NC3CCCCC3)c2)cc1	n	n	n	n	n	n	x
Cc1ccc2oc(=O)c3cc(C(=O)NCCCN4CCCC(C)C4)sc3c2c1 (centres undefined)	n	n	n	n	u	n	x
Cc1cccc(N=Nc2c(C)nn(-c3ccccc3)c2N)c1C	n	82	n	n	n	n	90
Cc1nn(-c2ccccc2)c(N)c1N=Nc1ccccc1	n	73	n	n	n	n	81
CCc1ccc(CNn2cnnc2SCC(=O)NC(C)(C)C)cc1	n	n	n	n	n	n	x
